Experimental data from PubChem BioAssay AID1159580 (chemical genetic matrix, 2015).
In all, about 5,500 compounds went through this assay and about 2,000 (36%) were called active. Not shown: some 18% with an inconclusive outcome. Rule as the data show it: active = normalized growth mostly below about 0.91 (no sharp cut-off); inconclusive = no clear call, values can overlap the other calls; inactive = mostly above about 0.92. Some of the results follow.

Experiment: chemical genetic growth profiling, strain panel (AID 1159580);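 also: tested at 20 µM; growth read once vehicle control cultures reached saturation at 30 °C; 1 = growth at the plate median or of vehicle wells; lower values mean less growth of the strain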
Conditions: growth OD

Measured: normalized growth

CCN(CC)CCOC(=O)C(c1ccccc1)c1ccccc1
inactive: S. cerevisiae deletion strains, locus YKL068W, active compounds read low 0.986 | S. cerevisiae deletion strains, locus YKL085W, strain MDH1 (second series), active compounds read low 0.994 | S. cerevisiae deletion strains, locus YKL085W, strain MDH1, active compounds read low 0.994 | S. cerevisiae deletion strains, locus YKL160W, strain elf1, active compounds read low 0.985 | S. cerevisiae deletion strains, locus YKL190W, strain CNB1, active compounds read low 0.989 | S. cerevisiae deletion strains, locus YKR001C, strain vps1, active compounds read low 1 | S. cerevisiae deletion strains, locus YKR026C, strain gcn3, active compounds read low 0.963 | S. cerevisiae deletion strains, locus YKR091W, strain srl3, active compounds read low 0.98 | S. cerevisiae deletion strains, locus YLL001W, strain dnm1, active compounds read low 0.952 | S. cerevisiae deletion strains, locus YLL026W, active compounds read low 0.971 | S. cerevisiae deletion strains, locus YLL041C, strain sdh2, active compounds read low 0.974 | S. cerevisiae deletion strains, locus YLR027C, strain aat2, active compounds read low 0.985 | S. cerevisiae deletion strains, locus YLR039C, strain RIC1, active compounds read low 1 | S. cerevisiae deletion strains, locus YLR058C, strain SHM2, active compounds read low 0.999 | S. cerevisiae deletion strains, locus YLR102C, strain apc9, active compounds read low 0.988 | S. cerevisiae deletion strains, locus YLR113W, strain HOG1, active compounds read low 0.965 | S. cerevisiae deletion strains, locus YLR221C, strain rsa3, active compounds read low 1 | S. cerevisiae deletion strains, locus YLR258W, strain gsy2, active compounds read low 0.963 | S. cerevisiae deletion strains, locus YLR262C, strain YPT6 (second series), active compounds read low 0.966 | S. cerevisiae deletion strains, locus YLR262C, strain YPT6, active compounds read low 1 | S. cerevisiae deletion strains, locus YLR268W, strain sec22, active compounds read low 0.984 | S. cerevisiae deletion strains, locus YLR320W, strain mms22, active compounds read low 1.01 | S. cerevisiae deletion strains, locus YLR330W, strain CHS5, active compounds read low 0.991 | S. cerevisiae deletion strains, locus YLR342W, strain FKS1 (second series), active compounds read low 0.988 | S. cerevisiae deletion strains, locus YLR342W, strain FKS1, active compounds read low 0.968 | S. cerevisiae deletion strains, locus YLR357W, strain rsc2, active compounds read low 0.982 | S. cerevisiae deletion strains, locus YLR370C, strain arc18, active compounds read low 0.945 | S. cerevisiae deletion strains, locus YLR371W, strain rom2, active compounds read low 1 | S. cerevisiae deletion strains, locus YLR384C, strain iki3, active compounds read low 0.97 | S. cerevisiae deletion strains, locus YLR418C, strain cdc73, active compounds read low 0.961 | S. cerevisiae deletion strains, locus YML016C, strain PPZ1, active compounds read low 0.998 | S. cerevisiae deletion strains, locus YML032C, strain rad52, active compounds read low 1 | S. cerevisiae deletion strains, locus YML120C, strain ndi1, active compounds read low 0.961 | S. cerevisiae deletion strains, locus YML124C, strain tub3, active compounds read low 0.992 | S. cerevisiae deletion strains, locus YMR058W, strain fet3, active compounds read low 0.97 | S. cerevisiae deletion strains, locus YMR078C, strain ctf18, active compounds read low 0.983 | S. cerevisiae deletion strains, locus YMR125W, strain sto1, active compounds read low 0.949 | S. cerevisiae deletion strains, locus YMR129W, active compounds read low 0.975 | S. cerevisiae deletion strains, locus YMR205C, strain PFK2, active compounds read low 0.971 | S. cerevisiae deletion strains, locus YMR223W, strain ubp8, active compounds read low 0.98 | S. cerevisiae deletion strains, locus YMR231W, strain pep5, active compounds read low 0.977 | S. cerevisiae deletion strains, locus YMR263W, strain SAP30, active compounds read low 0.991 | S. cerevisiae deletion strains, locus YMR307W, strain GAS1, active compounds read low 1.02 | S. cerevisiae deletion strains, locus YNL067W, strain RPL9B, active compounds read low 1.01 | S. cerevisiae deletion strains, locus YNL071W, strain lat1, active compounds read low 0.973 | S. cerevisiae deletion strains, locus YNL128W, strain TEP1, active compounds read low 0.968 | S. cerevisiae deletion strains, locus YNL183C, strain NPR1, active compounds read low 0.94 | S. cerevisiae deletion strains, locus YNL209W, strain ssb2, active compounds read low 0.969 | S. cerevisiae deletion strains, locus YNL233W, strain BNI4, active compounds read low 1.03 | S. cerevisiae deletion strains, locus YNL248C, strain rpa49, active compounds read low 0.976 | S. cerevisiae deletion strains, locus YNL250W, strain rad50, active compounds read low 0.99 | S. cerevisiae deletion strains, locus YNL271C, strain bni1, active compounds read low 0.984 | S. cerevisiae deletion strains, locus YNL298W, strain CLA4, active compounds read low 0.982 | S. cerevisiae deletion strains, locus YNL307C, strain MCK1, active compounds read low 0.998 | S. cerevisiae deletion strains, locus YNL322C, strain KRE1 (second series), active compounds read low 0.96 | S. cerevisiae deletion strains, locus YNL322C, strain KRE1, active compounds read low 0.987 | S. cerevisiae deletion strains, locus YNR049C, strain mso1, active compounds read low 0.96 | S. cerevisiae deletion strains, locus YNR052C, strain pop2, active compounds read low 0.98 | S. cerevisiae deletion strains, locus YOL006C, strain TOP1, active compounds read low 1.04 | S. cerevisiae deletion strains, locus YOL012C, strain htz1 0.836 | S. cerevisiae deletion strains, locus YOL147C, strain pex11, active compounds read low 0.994 | S. cerevisiae deletion strains, locus YOR001W, strain rrp6, active compounds read low 0.979 | S. cerevisiae deletion strains, locus YOR061W, strain CKA2, active compounds read low 0.999 | S. cerevisiae deletion strains, locus YOR069W, strain VPS5, active compounds read low 0.989 | S. cerevisiae deletion strains, locus YOR070C, strain gyp1, active compounds read low 0.974 | S. cerevisiae deletion strains, locus YOR080W, strain dia2, active compounds read low 0.957 | S. cerevisiae deletion strains, locus YOR083W, strain WHI5, active compounds read low 0.977 | S. cerevisiae deletion strains, locus YOR106W, strain vam3, active compounds read low 0.967 | S. cerevisiae deletion strains, locus YOR136W, strain idh2, active compounds read low 0.993 | S. cerevisiae deletion strains, locus YOR144C, strain elg1, active compounds read low 1 | S. cerevisiae deletion strains, locus YOR184W, strain ser1, active compounds read low 0.982 | S. cerevisiae deletion strains, locus YOR231W, strain MKK1, active compounds read low 0.989 | S. cerevisiae deletion strains, locus YOR265W, strain rbl2, active compounds read low 0.968 | S. cerevisiae deletion strains, locus YOR270C, strain vph1, active compounds read low 0.941 | S. cerevisiae deletion strains, locus YOR290C, strain snf2, active compounds read low 0.975 | S. cerevisiae deletion strains, locus YOR316C, strain cot1, active compounds read low 0.986 | S. cerevisiae deletion strains, locus YPL051W, strain arl3, active compounds read low 0.978 | S. cerevisiae deletion strains, locus YPL055C, strain LGE1, active compounds read low 1.02 | S. cerevisiae deletion strains, locus YPL078C, strain atp4, active compounds read low 0.965 | S. cerevisiae deletion strains, locus YPL106C, strain sse1, active compounds read low 0.931 | S. cerevisiae deletion strains, locus YPL240C, strain hsp82, active compounds read low 0.958 | S. cerevisiae deletion strains, locus YPL241C, strain CIN2, active compounds read low 0.991 | S. cerevisiae deletion strains, locus YPL256C, strain CLN2, active compounds read low 0.971 | S. cerevisiae deletion strains, locus YPR119W, strain clb2, active compounds read low 1 | S. cerevisiae deletion strains, locus YPR141C, strain kar3, active compounds read low 0.989 | S. cerevisiae deletion strains, locus YPR163C, strain tif3, active compounds read low 0.996 | S. cerevisiae deletion strains, locus YPR167C, strain met16, active compounds read low 0.987 | S. cerevisiae deletion strains, strain wtn01, active compounds read low 0.969 | S. cerevisiae strains, strain wild type, active compounds read low 0.992
